Assay results: PMC7672089, “Two nuclear effectors of the rice blast fungus modulate host immunity via transcriptional reprogramming”

The sequences below were run against T1, MoHTR1 (Magnaporthe oryzae, UniProt Q2KEJ2 20-198) (assay: array; high values mean tight binding). Conditions: protein: recombinant; tags: DsRed; 6xHis (pET-32a vector); dsDNA, one strand shown.
T1 sequence: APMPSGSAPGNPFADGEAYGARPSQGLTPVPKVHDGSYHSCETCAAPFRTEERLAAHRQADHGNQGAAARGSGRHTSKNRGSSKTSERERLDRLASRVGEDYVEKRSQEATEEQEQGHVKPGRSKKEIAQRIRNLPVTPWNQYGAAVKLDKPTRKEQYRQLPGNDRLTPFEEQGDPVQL
Sequence TCAATCTC has a binding signal of 23900 a.u.
AACTCTCC was tested, and the binding signal was 21600 a.u.
In the case of CTTCAATC, the binding signal was 21100 a.u.
Work on TCCAATCC yielded a binding signal of 22900 a.u.
With CATACTCC the binding signal was 19100 a.u.
In the case of CCTCCACC, the binding signal was 23900 a.u.
Sequence CTCCAACC has a binding signal of 14800 a.u.
With CTCAACTC the binding signal was 24700 a.u.
CTCATACC showed a binding signal of 25600 a.u.
CAATCCTC was tested, and the binding signal was 20100 a.u.
CCAACTCC showed a binding signal of 20800 a.u.
With CAATCTCC the binding signal was 20800 a.u.
With AACTCCTC the binding signal was 22100 a.u.
CCATACAC gave a binding signal of 14100 a.u.
CCTCCTCC was tested, and the binding signal was 21700 a.u.
Work on CCGCCACC yielded a binding signal of 13400 a.u.
Work on TCTCAATC yielded a binding signal of 24100 a.u.
CTAACTCC was tested, and the binding signal was 22500 a.u.
For CCTCAATC, the binding signal was 19700 a.u.
For CTCTAATC, the binding signal was 21800 a.u.
CCACCTCC gave a binding signal of 24000 a.u.
CAATCTTC was tested, and the binding signal was 27900 a.u.

The sequences below were run against T2, MoHTR2 (Magnaporthe oryzae, UniProt G5EHQ6 19-110) (assay: array; high values mean tight binding). Conditions: protein: recombinant; tags: DsRed; 6xHis (pET-32a vector); dsDNA, one strand shown.
T2 sequence: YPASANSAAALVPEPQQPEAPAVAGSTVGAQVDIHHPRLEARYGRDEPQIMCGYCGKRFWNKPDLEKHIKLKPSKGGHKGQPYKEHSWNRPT
Sequence CCTCCACC has a binding signal of 11600 a.u.
Sequence CATACCTC has a binding signal of 8490 a.u.
With CCGCCTCC the binding signal was 8800 a.u.
CCTCCGCC gave a binding signal of 9500 a.u.
Sequence CCTCCTCC has a binding signal of 10800 a.u.
CCACCTCC was tested, and the binding signal was 11800 a.u.
